# Records with an inconclusive call do not appear. A call without a number means that no potency is given here. Activity calls are given as the source filed them. Calls follow the shape of the dose curve; as a rule, active = well fitted curve in the direction sought with a large enough effect; inconclusive = small, poorly fitted or top-dose-only effect, or another doubt; inactive = no such curve, though single readings can be large; an effect the other way counts as inactive or inconclusive.
# Columns and labels:
# [1] = target: Aldehyde dehydrogenase, mitochondrial (Homo sapiens) (UniProt P05091); assay: qHTS for Inhibitors of the Aldehyde Dehydrogenase Family (ALDH2) Primary screen (AID 2061308); also: nearly all actives have a fitted effect of over 55% in size
# [2] = target: Retinaldehyde dehydrogenase 3 (Homo sapiens) (UniProt P47895); assay: qHTS for Inhibitors of the Aldehyde Dehydrogenase Family (ALDH1A3) Primary screen (AID 2061315)
SMILES,Potency [1],Potency [2]
Nc1nc(N)c2c(OCC3CCN(Cc4ccccc4F)CC3)cccc2n1,inactive,inactive
Cc1cccc(-c2ccc3ncnc(NCc4cccs4)c3c2)c1,inactive,inactive
Cc1ccc(-c2ccc(=O)n(CC(=O)N(C)C(C)c3cccs3)n2)cc1 (stereo not drawn),inactive,inactive
CNC(=O)c1ccc(-c2cnc3cnc(C(=O)N(C)c4ccc(Cl)cc4)cn23)cc1,inactive,inactive
Cc1ccc(NS(=O)(=O)c2cc3c(cc2NC(C)C)NC(=O)CC3)cc1C,inactive,inactive
CC(C)(C)OC(=O)Cc1nnc(C(C(=O)OCc2ccccc2)c2ccccc2)s1 (stereo not drawn),inactive,inactive
O=C(Nc1ccc(F)c(C(F)(F)F)c1)Nc1ccc(-c2ccncc2)s1,inactive,inactive
COc1cccc(C2=Nn3c(nnc3-c3ccc(OC)cc3OC)SC2)c1,inactive,inactive
COc1ccc(OC)c(-c2nnc3n2N=C(c2ccc(OC)c(OC4CCCC4)c2)CS3)c1,inactive,inactive
COc1cc(F)c(S(=O)(=O)N2CCCN(S(=O)(=O)c3ccc4c(c3)OCCO4)CC2)c(F)c1,inactive,inactive
Cc1cc2c(s1)c1cnn(Cc3cc(OC(F)(F)F)ccc3F)c(=O)c1n2C,inactive,inactive
COc1cccc(CNc2ccc(S(=O)(=O)Nc3ccccc3)cc2)c1O,inactive,inactive
OC[C@H]1O[C@@H](Oc2cccc3ccccc23)[C@H](O)[C@@H](O)[C@H]1O,inactive,inactive
CS(=O)(=O)c1ccc(C(=O)OCC(=O)N2CCC(c3ccccc3)CC2)cc1[N+](=O)[O-],inactive,inactive

# — PubChem BioAssay (NCATS)
